# Laboratory results: the supplement of paper PMC8728848
# Only a selection was taken, and the strongest signals are over-represented in it overall.
# Experiments:
# Test in all cases: glycan array binding signal (z-score within array); higher = stronger binding
# Settings in all cases: glycan notation: IUPAC condensed, linker removed
# [1] = biological target: Fuc(a1-2)Gal(b1-3)GalNAc(b1-3)Gal(a1-4)Gal(b1-4)Glc
# Procedure, shortened: (§1)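 From the Consortium for Functional Glycomics database, 3228 arrays were curated, keeping only those whose protein sequence was available. Binding is given as a within-array Z-score averaged across arrays sharing a protein sequence and across linkers. Negative Z-scores can be read as non-binding.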
# [2] = biological target: Fuc(a1-2)Gal(b1-3)GlcNAc(b1-3)[Gal(b1-4)GlcNAc(b1-6)]Gal(b1-4)Glc
# Procedure, shortened: as §1
# [3] = biological target: Fuc(a1-2)Gal(b1-4)GlcNAc(b1-2)Man
# Procedure, shortened: as §1
# [4] = biological target: Fuc(a1-2)Gal(b1-4)[Fuc(a1-3)]GlcNAc(b1-2)[Fuc(a1-2)Gal(b1-4)[Fuc(a1-3)]GlcNAc(b1-4)]Man(a1-3)[Fuc(a1-2)Gal(b1-4)[Fuc(a1-3)]GlcNAc(b1-2)Man(a1-6)]Man(b1-4)GlcNAc(b1-4)GlcNAc
# Procedure, shortened: as §1
# [5] = biological target: Fuc(a1-2)Gal(b1-4)[Fuc(a1-3)]GlcNAc(b1-3)[Neu5Ac(a2-6)Gal(b1-4)GlcNAc(b1-6)]Gal(b1-4)Glc
# Procedure, shortened: as §1
# [6] = biological target: Fuc(a1-2)Gal6S(b1-3)GlcNAc6S
# Procedure, shortened: as §1
# [7] = biological target: Fuc(a1-2)[Gal(a1-3)]Gal(b1-3)GlcNAc(b1-2)Man(a1-3)[Fuc(a1-2)[Gal(a1-3)]Gal(b1-3)GlcNAc(b1-2)Man(a1-6)]Man(b1-4)GlcNAc(b1-4)GlcNAc
# Procedure, shortened: as §1
# [8] = biological target: Fuc(a1-2)[Gal(a1-3)]Gal(b1-4)GlcNAc(b1-2)Man
# Procedure, shortened: as §1
# [9] = biological target: Fuc(a1-2)[GalNAc(a1-3)]Gal(b1-3)GlcNAc(b1-6)GalNAc
# Procedure, shortened: as §1
# [10] = biological target: Fuc(a1-2)[GalNAc(b1-3)]Gal
# Procedure, shortened: as §1
# [11] = biological target: Fuc(a1-3)[Gal(b1-4)]GlcNAc(b1-2)Man
# Procedure, shortened: as §1
# [12] = biological target: Fuc(a1-3)[Gal(b1-4)]GlcNAc(b1-6)GalNAc
# Procedure, shortened: as §1
# Gal(a1-2)Gal = biological target: Gal(a1-2)Gal
# Procedure, shortened: as §1
# Gal(a1-3)Gal(b1-3)GlcNAc = biological target: Gal(a1-3)Gal(b1-3)GlcNAc
# Procedure, shortened: as §1
# Gal(a1-4)Gal(b1-4)GlcNAc = biological target: Gal(a1-4)Gal(b1-4)GlcNAc
# Procedure, shortened: as §1
# [13] = biological target: Gal(b1-3)GalNAc(b1-4)Gal(b1-4)Glc
# Procedure, shortened: as §1
# [14] = biological target: Gal(b1-3)GalNAc(b1-4)[Neu5Ac(a2-3)]Gal(b1-4)Glc
# Procedure, shortened: as §1
# [15] = biological target: Gal(b1-3)GlcNAc(b1-2)Man(a1-3)[Gal(b1-3)GlcNAc(b1-2)Man(a1-6)]Man(b1-4)GlcNAc(b1-4)[Fuc(a1-6)]GlcNAc
# Procedure, shortened: as §1
# [16] = biological target: Gal(b1-3)GlcNAc(b1-6)[Gal(b1-3)]GalNAc
# Procedure, shortened: as §1
# Gal(b1-3)GlcNAc6S = biological target: Gal(b1-3)GlcNAc6S
# Procedure, shortened: as §1
# [17] = biological target: Gal(b1-4)GlcNAc(b1-2)Man(a1-3)Man(b1-4)GlcNAc(b1-4)GlcNAc
# Procedure, shortened: as §1
# [18] = biological target: Gal(b1-4)GlcNAc(b1-3)Gal(b1-4)GlcNAc(b1-3)Gal(b1-4)GlcNAc(b1-2)[Gal(b1-4)GlcNAc(b1-3)Gal(b1-4)GlcNAc(b1-3)Gal(b1-4)GlcNAc(b1-6)]Man(a1-6)[Gal(b1-4)GlcNAc(b1-3)Gal(b1-4)GlcNAc(b1-3)Gal(b1-4)GlcNAc(b1-2)Man(a1-3)]Man(b1-4)GlcNAc(b1-4)[Fuc(a1-6)]GlcNAc
# Procedure, shortened: as §1
# [19] = biological target: Gal(b1-4)GlcNAc(b1-3)Gal(b1-4)GlcNAc(b1-3)Gal(b1-4)GlcNAc(b1-3)Gal(b1-4)GlcNAc(b1-3)Gal(b1-4)GlcNAc(b1-2)Man(a1-3)[Gal(b1-4)GlcNAc(b1-3)Gal(b1-4)GlcNAc(b1-3)Gal(b1-4)GlcNAc(b1-3)Gal(b1-4)GlcNAc(b1-3)Gal(b1-4)GlcNAc(b1-2)Man(a1-6)]Man(b1-4)GlcNAc(b1-4)GlcNAc
# Procedure, shortened: as §1
# [20] = biological target: Gal(b1-4)GlcNAc(b1-3)Gal(b1-4)GlcNAc(b1-3)Gal(b1-4)GlcNAc(b1-3)Gal(b1-4)GlcNAc(b1-3)Gal(b1-4)GlcNAc(b1-3)Gal(b1-4)GlcNAc(b1-2)Man(a1-3)[Gal(b1-4)GlcNAc(b1-3)Gal(b1-4)GlcNAc(b1-3)Gal(b1-4)GlcNAc(b1-3)Gal(b1-4)GlcNAc(b1-3)Gal(b1-4)GlcNAc(b1-3)Gal(b1-4)GlcNAc(b1-2)Man(a1-6)]Man(b1-4)GlcNAc(b1-4)GlcNAc
# Procedure, shortened: as §1
# [21] = biological target: Gal(b1-4)GlcNAc(b1-3)Gal(b1-4)GlcNAc(b1-3)[Gal(b1-4)GlcNAc(b1-3)Gal(b1-4)GlcNAc(b1-6)]GalNAc
# Procedure, shortened: as §1
binder,measurement,setting,value
GS7807F-bth-514-18-514 (Bacteroides thetaiotaomicron) (protein) AGSCTGNFEEYNTNQFQIHEADPSTLMKSMIETIVNIQQNDSQMMDQMVGQLGGYLTCANVWSGTNFGTFNQSDAWNAGPWNTNFEKIYGNFFQIQEATNESGHYYAFARMIRAITMLRVADCYGPMPYSQVKKGNFYVAYDTEEQVYKNIMEDFASAANVLYNYYKDTNGNAPLASNDPVFSGNYANWARLANSMRLRVAIRISTAYPEMAKENAEAAASHEAGLIEANNDNAMMDCGSQTNPYQLAAVSWGDLRVNANIVDYMNGYGDPRMSKYFNHSTFTGHTQEYVGMRSGEDGFAKSDVAGYSIPAITGTSKLLVFCAAETAFLRAEGKLKNWSVGNKSAKEYYEEGIKLSMEQYGTTMPDNYLTNTEKPTVSHNNDPRGHAYTISNTVAVAWNDNNEEENLQRIITQKWIANYPLGLEAWAEYRRTGYPELYPCIDNLSPSGVDSKRGMRRLRFPYTEVQNNHSNYQQGVSYLKNGGPDNEATDLSWGKTN,glycan array binding signal (z-score),[1],-0.883
same,glycan array binding signal (z-score),[2],-0.372
same,glycan array binding signal (z-score),[3],-0.353
same,glycan array binding signal (z-score),[4],-0.286
same,glycan array binding signal (z-score),[5],-0.798
same,glycan array binding signal (z-score),[6],-0.358
same,glycan array binding signal (z-score),[7],0.454
same,glycan array binding signal (z-score),[8],-0.295
same,glycan array binding signal (z-score),[9],-0.854
same,glycan array binding signal (z-score),[10],3.2
same,glycan array binding signal (z-score),[11],-0.562
same,glycan array binding signal (z-score),[12],-0.328
same,glycan array binding signal (z-score),Gal(a1-2)Gal,-0.45
same,glycan array binding signal (z-score),Gal(a1-3)Gal(b1-3)GlcNAc,0.018
same,glycan array binding signal (z-score),Gal(a1-4)Gal(b1-4)GlcNAc,0.384
same,glycan array binding signal (z-score),[13],0.212
same,glycan array binding signal (z-score),[14],3.23
same,glycan array binding signal (z-score),[15],0.491
same,glycan array binding signal (z-score),[16],1.38
same,glycan array binding signal (z-score),Gal(b1-3)GlcNAc6S,2.12
same,glycan array binding signal (z-score),[17],0.202
same,glycan array binding signal (z-score),[18],3.25
same,glycan array binding signal (z-score),[19],4.26
same,glycan array binding signal (z-score),[20],3.26
same,glycan array binding signal (z-score),[21],3.96
